Shown are actives, neighbours in structure and some others; about 18% of the full set was active somewhere.
TGFb inhibitor – inhibitors of TGF-b signaling. HepG2 CAGA-GFP TGF-b/SMAD3 reporter, GFP fluorescence, 18 h; TGF-beta stimulated, 500 pg/mL final. Potency, µM (series often up to 46.1 µM), without a hit: at the top dose activity, negative = inhibition, actives largely listed as inhibitors. AID 588855. hit rate 1.2% among 410,000; further: potency means the concentration at half of the fitted maximal effect; on the % scale 0 is the no-effect control and ±100 the full control effect; nearly all actives have a fitted effect of over 65% in size
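TGF-beta reporter screen: HEPG2 CAGA-GFP, 1% FBS, 500 pg/mL TGF-beta final, 18 h; per-cell GFP summed per well; curves fitted and categorized by class.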
TDP1 inh – inhibitors of human tyrosyl-DNA phosphodiesterase TDP1. hit rate 0.28% among 350,000. AID 485290. Q9NUW8. Potency, µM (highest dose often 130 µM), for inactives: at the highest dose activity change, negative = inhibition, usual class: inhibitors. recombinant TDP1, AlphaScreen DNA substrate cleavage; further: potency means the concentration at half of the fitted maximal effect; on the % scale 0 is the no-effect control and ±100 the full control effect; nearly all actives have a fitted effect of over 40% in size
Target sequence (Q9NUW8 whole entry, looked up): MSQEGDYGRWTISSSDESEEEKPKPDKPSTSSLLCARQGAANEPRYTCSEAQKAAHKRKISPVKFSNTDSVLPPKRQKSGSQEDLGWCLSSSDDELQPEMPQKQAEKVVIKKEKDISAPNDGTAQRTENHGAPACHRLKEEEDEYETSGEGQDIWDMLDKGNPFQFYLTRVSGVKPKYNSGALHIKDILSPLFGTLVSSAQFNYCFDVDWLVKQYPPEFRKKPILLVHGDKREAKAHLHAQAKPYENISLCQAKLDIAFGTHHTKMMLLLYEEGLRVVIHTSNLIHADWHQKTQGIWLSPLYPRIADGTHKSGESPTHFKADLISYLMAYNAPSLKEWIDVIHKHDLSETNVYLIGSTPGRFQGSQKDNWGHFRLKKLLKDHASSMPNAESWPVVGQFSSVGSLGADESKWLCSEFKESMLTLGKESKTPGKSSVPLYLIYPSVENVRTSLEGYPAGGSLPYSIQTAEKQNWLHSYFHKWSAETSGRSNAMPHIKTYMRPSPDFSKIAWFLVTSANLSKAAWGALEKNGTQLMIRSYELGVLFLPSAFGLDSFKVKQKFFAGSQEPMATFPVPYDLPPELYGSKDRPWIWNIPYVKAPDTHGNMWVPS
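Recombinant human Tdp1 (E. coli-expressed, 1 nM final) preincubated with compounds 15 min at room temperature, then 5'-biotin/3'-phosphotyrosine-FITC DNA substrate (15 nM final) added for 5 min. AlphaScreen beads (10 ug/ml final) added 10 min; cleavage lowers signal.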
HepG2 viability – kills HepG2 cells in TGF-b inhibitor counter-screen | HepG2 CAGA-GFP viability, ATP luminescence, 18 h | Potency, µM (doses to about 46.1 µM), inactives show top-dose activity change, negative = cytotoxicity, usual class: cytotoxic | hit rate 0.76% among 410,000 | AID 588856; further: potency means the concentration at half of the fitted maximal effect
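CellTiter-Glo luminescence gave cytotoxicity after 18 hours at 37 degrees C. The cells were HepG2 CAGA-GFP in 1% FBS DMEM, stimulated with 500 pg/mL TGF-beta after compound addition. %Activity was normalised to no-cell wells (complete cell-killing) and DMSO (no toxicity), and curves were fitted and classified.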
IL1B secr inh – blocks inflammasome-driven IL-1 beta release; AID 743279; hit rate 4.7% among 360,000; activity change, % at 57.5 µM; THP-1 LPS/ATP IL-1B secretion, AlphaLISA, 16 h; hits give low values; in the data active means activity change below about -50%; inconclusive means mostly about -30% to -49%; further: on the % scale 0 is the no-effect control and ±100 the full control effect
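Secreted IL-1B measured by AlphaLISA bead assay after 16 h compound exposure of THP-1 cells; compounds (final up to 57.5 uM) added 1 h before LPS (250 ng/mL) and ATP (1.25 mM) stimulation; lower signal means less secretion.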
TDP1 cell noCPT – qHTS for Inhibitors of human tyrosyl-DNA phosphodiesterase 1 (TDP1): qHTS in cells in absence of CPT | Potency, µM (titrated, usually from 46.2 µM), inactives show top-dose activity change, negative = growth inhibition, most hits filed as inhibitors | DT40 Tdp1-/- hTDP1 cells, no CPT, ATP luminescence, 48 h | hit rate 15% among 420,000 | AID 686978, 2013; further: potency means the concentration at half of the fitted maximal effect; on the % scale 0 is the no-effect control and ±100 the full control effect; nearly all actives have a fitted effect of over 55% in size
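Luminescent ATP content (CellTiter-Glo) served as the growth readout. Knockout chicken DT40 cells expressing human TDP1 were exposed to compounds without camptothecin for a minimum 48 hr at 37 °C.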
TDP1 cell CPT – growth inhibition of DT40 Tdp1-/-;hTDP1 cells with camptothecin (screen for TDP1 inhibitors). Potency, µM (series often up to 46.2 µM), for inactives: at the highest dose activity change, negative = growth inhibition, actives largely listed as inhibitors. chicken DT40 Tdp1-/-;hTDP1 cells + 20 nM CPT, ATP luminescence, 48 h. hit rate 12% among 420,000; further: potency means the concentration at half of the fitted maximal effect; on the % scale 0 is the no-effect control and ±100 the full control effect; nearly all actives have a fitted effect of over 55% in size
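Chicken DT40 Tdp1-/- cells stably complemented with human TDP1 were seeded at 400 cells/well in medium containing 20 nM camptothecin, exposed to pin-transferred compounds, and grown at 37 °C for at least 48 hr. Viability was read as ATP luminescence.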
The depositor's hits bear a star. Unless noted, the call rests on the fitted dose curve; in most records, active means well fitted curve in the direction sought with a large enough effect; inconclusive means small, poorly fitted or top-dose-only effect, or another doubt; inactive means no such curve, though single readings can be large; an effect the other way counts as inactive or inconclusive.

For CC(C)(C)[C@H]1CCC(=O)N([C@H](CC#N)Cc2ccccc2)CC1 the results were TGFb inhibitor 27.9%, HepG2 viability 40.3%, IL1B secr inh -8.0, TDP1 cell noCPT 17.8µM* and TDP1 cell CPT inconclusive.
For Cc1cc(Cl)ccc1OCC(=O)NNC(=O)c1ccco1 the results were TGFb inhibitor -7.3%, TDP1 inh -0.2%, HepG2 viability 3.1%, IL1B secr inh -26.5, TDP1 cell noCPT -6.3% and TDP1 cell CPT -5.9%.
COc1ccc(C(CC(=O)c2ccccc2)CC(=O)c2ccccc2)cc1 was read as TGFb inhibitor -7.5%, TDP1 inh 1.2%, HepG2 viability 1.2%, IL1B secr inh -21.5, TDP1 cell noCPT inconclusive and TDP1 cell CPT inconclusive.
For c1ccc(-c2ccncn2)cc1 the results were TGFb inhibitor 23.5%, HepG2 viability 6.9%, IL1B secr inh -10.9, TDP1 cell noCPT -8.6% and TDP1 cell CPT 13.7%.
Screening CCN(CC)C(=O)c1cccc(-c2csc(C(C)(O)c3ccc(F)c(F)c3)n2)c1 (stereo unspecified) returned TGFb inhibitor inconclusive, HepG2 viability -9.9%, IL1B secr inh -7.5, TDP1 cell noCPT 20.6µM* and TDP1 cell CPT inconclusive.
COc1cc(/C=N/NC(=O)COc2ccc([N+](=O)[O-])cc2)ccc1OCC(=O)N1CCOCC1 was read as TGFb inhibitor -28.5%, HepG2 viability -4.8%, IL1B secr inh -9.0, TDP1 cell noCPT 16.4µM* and TDP1 cell CPT -19.1%.
Cc1c(Cl)cccc1NC(=O)CCS(=O)(=O)c1cccc2nsnc12 was read as TGFb inhibitor -1.8%, TDP1 inh 2.9%, HepG2 viability 2.6%, TDP1 cell noCPT inconclusive and TDP1 cell CPT 14.6µM*.
`Cc1ccc(NC(=O)c2c(C)oc3ccc(O)c(CN4CCCCC4)c23)cc1` gave TGFb inhibitor -13.4%, TDP1 inh -1.2%, HepG2 viability -50.0%, TDP1 cell noCPT inconclusive and TDP1 cell CPT inconclusive.
Screening CCC(C)NC(C(=O)Nc1ccc(Cl)c([N+](=O)[O-])c1)c1ccccc1 (stereo unspecified) returned TGFb inhibitor inconclusive, TDP1 inh -2.7%, HepG2 viability -22.0%, IL1B secr inh -17.8, TDP1 cell noCPT 16.4µM* and TDP1 cell CPT inconclusive.
Screening O=C(Nc1ccccc1)c1cc(C2CCCN(C(=O)c3cccs3)C2)on1 (stereo unspecified) returned TGFb inhibitor -17.6%, HepG2 viability -22.2%, IL1B secr inh -11.5, TDP1 cell noCPT -18.9% and TDP1 cell CPT -13.7%.
Screening CN1CCN(c2ncc3c(n2)CCN(Cc2ccc(Br)s2)C3)CC1 returned TGFb inhibitor 1.4%, TDP1 inh -1.2%, HepG2 viability 0.4%, TDP1 cell noCPT 14.6µM* and TDP1 cell CPT 23.1µM*.
Screening Cc1cc(=O)oc2cc(NC(=O)c3cc([N+](=O)[O-])ccc3N3CCOCC3)ccc12 returned TGFb inhibitor -12.8%, TDP1 inh -1.2%, HepG2 viability -28.7%, IL1B secr inh -21.7, TDP1 cell noCPT -10.4% and TDP1 cell CPT 0.5%.
`Cc1ccc(-c2n[nH]c(=S)nc2-c2ccc(C)cc2)cc1` gave TGFb inhibitor -5.1%, HepG2 viability 4.0%, IL1B secr inh -21.1, TDP1 cell noCPT inconclusive and TDP1 cell CPT inconclusive.
Cn1cc(/C=N\NC(=O)C2COc3ccccc3O2)c2ccccc21 (stereo unspecified) was read as TDP1 inh 5.3%.
